“And” between values parts separate entries of the source, which are not always exact repeats. Equal values may be shown once. Among all 5,500 compounds or so, about 2,000 (36%) were called active. About 18% were inconclusive and are not listed. Rule as the data show it: active = normalized growth mostly below about 0.91 (no sharp cut-off); inconclusive = no clear call, values can overlap the other calls; inactive = mostly above about 0.92. This is one part of the list.
Assay: chemical genetic growth profiling, strain panel (AID 1159580);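 also: tested at 20 µM; growth read once vehicle control cultures reached saturation at 30 °C; 1 = growth at the plate median or of vehicle wells; lower values mean less growth of the strain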
Settings: S. cerevisiae deletion strains, growth OD
[1] = locus YBR229C, strain ROT2, stronger effect = lower value
[2] = locus YDL101C, strain DUN1, stronger effect = lower value
[3] = locus YHR030C, strain SLT2, stronger effect = lower value
[4] = locus YJR075W, strain HOC1, stronger effect = lower value
[5] = locus YLR039C, strain RIC1, stronger effect = lower value
[6] = locus YNL153C, strain GIM3, stronger effect = lower value
[7] = locus YPL241C, strain CIN2, stronger effect = lower value

Measured: normalized growth

NC(=O)C1=C(O)C(=O)N(C2CCCCC2)C1
inactive: locus YAL013W, strain DEP1, stronger effect = lower value 0.992 | [1] 1.01 | [2] 1.02 | locus YDR150W, strain NUM1, stronger effect = lower value 1.03 | locus YEL061C, strain CIN8, stronger effect = lower value 0.995 | locus YGR078C, strain PAC10, stronger effect = lower value 1 | [3] 1.05 | locus YHR087W, strain rtc3, stronger effect = lower value 0.99 | locus YJR043C, strain POL32, stronger effect = lower value 1.02 | [4] 1.01 | locus YKL190W, strain CNB1, stronger effect = lower value 1.01 | [5] 1.02 | locus YLR058C, strain SHM2 (second series), stronger effect = lower value 1.01 | locus YLR085C, strain ARP6, stronger effect = lower value 1.03 | locus YLR262C, strain YPT6, stronger effect = lower value 1 | locus YML094W, strain GIM5, stronger effect = lower value 1 | locus YMR219W, strain ESC1, stronger effect = lower value 1.01 | locus YMR263W, strain SAP30, stronger effect = lower value 1 | [6] 1.01 | locus YNL298W, strain CLA4 (second series), stronger effect = lower value 1.02 | locus YNL322C, strain KRE1, stronger effect = lower value 0.998 | locus YNR030W, strain Alg12, stronger effect = lower value 1.03 | locus YPL055C, strain LGE1, stronger effect = lower value 0.999 | [7] 0.974 | locus YPR135W, strain CTF4, stronger effect = lower value 1.06

O=c1c(O)cccc2cc(O)c(O)c(O)c12
active: locus YAL021C, strain ccr4, stronger effect = lower value 0.082 | locus YAL026C, strain drs2, stronger effect = lower value 0.425 | locus YAL030W, strain snc1, stronger effect = lower value 0.884 | locus YBL061C, strain skt5, stronger effect = lower value 0.798 | locus YBR009C, strain hhf1, stronger effect = lower value 0.76 | locus YBR023C, strain chs3, stronger effect = lower value 0.668 | locus YBR171W, strain sec66, stronger effect = lower value 0.881 | [1] 0.844 | locus YBR231C, strain swc5, stronger effect = lower value 0.623 | locus YBR279W, strain paf1, stronger effect = lower value 0.856 | locus YCL011C, strain gbp2, stronger effect = lower value 0.859 | locus YCL016C, strain dcc1, stronger effect = lower value 0.858 | locus YCL029C, strain bik1, stronger effect = lower value 0.443 | locus YCL061C, strain MRC1, stronger effect = lower value 0.833 | locus YCL069W, strain vba3, stronger effect = lower value 0.858 | locus YCR088W, strain abp1, stronger effect = lower value 0.875 | locus YDL035C, strain GPR1, stronger effect = lower value 0.678 | locus YDL074C, strain BRE1, stronger effect = lower value 0.497 | [2] 0.457 | locus YDL185W, strain tfp1, stronger effect = lower value 0.501 | locus YDL192W, strain arf1, stronger effect = lower value 0.742 | locus YDR069C, strain doa4, stronger effect = lower value 0.166 | locus YDR101C, strain arx1, stronger effect = lower value 0.479 | locus YDR137W, strain rgp1, stronger effect = lower value 0.126 | locus YDR159W, strain sac3, stronger effect = lower value 0.149 | locus YDR162C, strain NBP2, stronger effect = lower value 0.515 | locus YDR195W, strain ref2 0.692 | locus YDR297W, strain sur2, stronger effect = lower value 0.877 | locus YDR318W, strain mcm21, stronger effect = lower value 0.885 | locus YDR334W, strain swr1, stronger effect = lower value 0.515 | locus YDR335W, strain msn5, stronger effect = lower value 0.18 | locus YDR388W, stronger effect = lower value 0.855 | locus YDR392W, strain spt3, stronger effect = lower value 0.738 | locus YDR502C, strain sam2, stronger effect = lower value 0.569 | locus YEL003W, strain gim4, stronger effect = lower value 0.671 | locus YEL037C, strain rad23, stronger effect = lower value 0.716 | locus YEL061C, strain CIN8 (second series), stronger effect = lower value 0.878 | locus YER015W, strain faa2, stronger effect = lower value 0.593 | locus YER016W, strain bim1, stronger effect = lower value 0.904 | locus YER111C, strain swi4, stronger effect = lower value 0.22 | locus YER155C, strain BEM2 (second series), stronger effect = lower value 0.489 | locus YER155C, strain BEM2, stronger effect = lower value 0.664 | locus YER167W, strain BCK2, stronger effect = lower value 0.865 | locus YFR010W, strain ubp6, stronger effect = lower value 0.509 | locus YGL078C, strain dbp3, stronger effect = lower value 0.841 | locus YGL086W, strain mad1, stronger effect = lower value 0.758 | locus YGL167C, strain pmr1, stronger effect = lower value 0.757 | locus YGL173C, strain kem1, stronger effect = lower value 0.497 | locus YGL248W, strain PDE1, stronger effect = lower value 0.775 | locus YGL253W, strain hxk2, stronger effect = lower value 0.71 | locus YGR135W, strain pre9, stronger effect = lower value 0.822 | locus YGR252W, strain gcn5, stronger effect = lower value 0.716 | locus YHR013C, strain ard1, stronger effect = lower value 0.577 | locus YHR027C, strain rpn1, stronger effect = lower value 0.554 | [3] 0.898 and 0.73 | locus YHR079C, strain IRE1 (second series), stronger effect = lower value 0.182 | locus YHR079C, strain IRE1, stronger effect = lower value 0.654 | locus YHR129C, strain ARP1, stronger effect = lower value 0.693 | locus YHR142W, strain chs7, stronger effect = lower value 0.536 | locus YHR200W, strain rpn10, stronger effect = lower value 0.817 | locus YIL066C, strain RNR3, stronger effect = lower value 0.768 | locus YIL073C, strain SPO22, stronger effect = lower value 0.508 | locus YIL125W, strain kgd1, stronger effect = lower value 0.783 | locus YIR030C, strain dcg1, stronger effect = lower value 0.812 | locus YJL092W, strain hpr5, stronger effect = lower value 0.9 | locus YJL095W, strain BCK1 (second series), stronger effect = lower value 0.754 | locus YJL095W, strain BCK1, stronger effect = lower value 0.105 and 0.759 | locus YJL115W, strain asf1, stronger effect = lower value 0.894 | locus YJL129C, strain trk1, stronger effect = lower value 0.547 | locus YJL134W, strain LCB3, stronger effect = lower value 0.872 | locus YJL154C, strain vps35, stronger effect = lower value 0.816 | locus YJL164C, strain tpk1, stronger effect = lower value 0.714 | locus YJL166W, strain qcr8, stronger effect = lower value 0.802 | locus YJL187C, strain SWE1 (second series), stronger effect = lower value 0.22 | locus YJL187C, strain SWE1, stronger effect = lower value 0.813 | locus YJR066W, strain TOR1, stronger effect = lower value 0.684 | [4] 0.82 | locus YKL009W, strain mrt4, stronger effect = lower value 0.345 | locus YKL068W, stronger effect = lower value 0.928 | locus YKL085W, strain MDH1 (second series), stronger effect = lower value 0.818 | locus YKL085W, strain MDH1, stronger effect = lower value 0.818 | locus YKL160W, strain elf1, stronger effect = lower value 0.853 | locus YKR001C, strain vps1, stronger effect = lower value 0.818 | locus YKR026C, strain gcn3, stronger effect = lower value 0.915 | locus YLL001W, strain dnm1, stronger effect = lower value 0.699 | locus YLL026W, stronger effect = lower value 0.841 | locus YLL041C, strain sdh2, stronger effect = lower value 0.902 | locus YLR027C, strain aat2, stronger effect = lower value 0.815 | [5] 0.481 | locus YLR058C, strain SHM2, stronger effect = lower value 0.22 | locus YLR113W, strain HOG1, stronger effect = lower value 0.51 | locus YLR221C, strain rsa3, stronger effect = lower value 0.78 | locus YLR258W, strain gsy2, stronger effect = lower value 0.83 | locus YLR262C, strain YPT6 (second series), stronger effect = lower value 0.485 | locus YLR268W, strain sec22, stronger effect = lower value 0.515 | locus YLR320W, strain mms22, stronger effect = lower value 0.595 | locus YLR330W, strain CHS5, stronger effect = lower value 0.852 | locus YLR342W, strain FKS1 (second series), stronger effect = lower value 0.564 | locus YLR342W, strain FKS1, stronger effect = lower value 0.764 | locus YLR357W, strain rsc2, stronger effect = lower value 0.632 | locus YLR370C, strain arc18, stronger effect = lower value 0.656 | locus YLR371W, strain rom2, stronger effect = lower value 0.746 | locus YLR384C, strain iki3, stronger effect = lower value 0.799 | locus YLR418C, strain cdc73, stronger effect = lower value 0.458 | locus YML016C, strain PPZ1, stronger effect = lower value 0.583 | locus YML032C, strain rad52, stronger effect = lower value 0.522 | locus YML120C, strain ndi1, stronger effect = lower value 0.0997 | locus YML124C, strain tub3, stronger effect = lower value 0.839 | locus YMR058W, strain fet3, stronger effect = lower value 0.179 | locus YMR129W, stronger effect = lower value 0.919 | locus YMR205C, strain PFK2, stronger effect = lower value 0.511 | locus YMR223W, strain ubp8, stronger effect = lower value 0.838 | locus YMR231W, strain pep5, stronger effect = lower value 0.183 | locus YMR307W, strain GAS1, stronger effect = lower value 0.586 | locus YNL067W, strain RPL9B, stronger effect = lower value 0.699 | locus YNL071W, strain lat1, stronger effect = lower value 0.833 | [6] 0.511 | locus YNL183C, strain NPR1, stronger effect = lower value 0.66 | locus YNL209W, strain ssb2, stronger effect = lower value 0.398 | locus YNL233W, strain BNI4, stronger effect = lower value 0.741 | locus YNL248C, strain rpa49, stronger effect = lower value 0.811 | locus YNL250W, strain rad50, stronger effect = lower value 0.76 | locus YNL271C, strain bni1, stronger effect = lower value 0.841 | locus YNL322C, strain KRE1 (second series), stronger effect = lower value 0.237 | locus YNR049C, strain mso1, stronger effect = lower value 0.898 | locus YNR052C, strain pop2, stronger effect = lower value 0.185 | locus YOL006C, strain TOP1, stronger effect = lower value 0.423 | locus YOL147C, strain pex11, stronger effect = lower value 0.689 | locus YOR001W, strain rrp6, stronger effect = lower value 0.686 | locus YOR061W, strain CKA2, stronger effect = lower value 0.734 | locus YOR069W, strain VPS5, stronger effect = lower value 0.775 | locus YOR070C, strain gyp1, stronger effect = lower value 0.901 | locus YOR080W, strain dia2, stronger effect = lower value 0.553 | locus YOR083W, strain WHI5, stronger effect = lower value 0.737 | locus YOR106W, strain vam3, stronger effect = lower value 0.367 | locus YOR144C, strain elg1, stronger effect = lower value 0.545 | locus YOR184W, strain ser1, stronger effect = lower value 0.636 | locus YOR231W, strain MKK1, stronger effect = lower value 0.665 | locus YOR265W, strain rbl2, stronger effect = lower value 0.871 | locus YOR270C, strain vph1, stronger effect = lower value 0.16 | locus YOR290C, strain snf2, stronger effect = lower value 0.105 | locus YPL051W, strain arl3, stronger effect = lower value 0.525 | locus YPL078C, strain atp4, stronger effect = lower value 0.284 | locus YPL106C, strain sse1, stronger effect = lower value 0.747 | locus YPL240C, strain hsp82, stronger effect = lower value 0.864 | [7] 0.841 | locus YPL256C, strain CLN2, stronger effect = lower value 0.601 | locus YPR141C, strain kar3, stronger effect = lower value 0.607 | locus YPR163C, strain tif3, stronger effect = lower value 0.884 | locus YPR167C, strain met16, stronger effect = lower value 0.871 | strain wtn01, stronger effect = lower value 0.761
inactive: locus YBR021W, strain FUR4, stronger effect = lower value 0.921 | locus YDL005C, strain med2, stronger effect = lower value 0.978 | locus YDL040C, strain nat1, stronger effect = lower value 0.946 | locus YDR001C, strain nth1, stronger effect = lower value 0.925 | locus YER110C, stronger effect = lower value 1.02 | locus YGL227W, strain vid30, stronger effect = lower value 0.954 | locus YGL240W, strain doc1, stronger effect = lower value 0.968 | locus YHR094C, strain hxt1, stronger effect = lower value 0.98 | locus YJL168C, strain set2, stronger effect = lower value 0.966 | locus YKR091W, strain srl3, stronger effect = lower value 0.939 | locus YLR102C, strain apc9, stronger effect = lower value 1.02 | locus YMR078C, strain ctf18, stronger effect = lower value 0.971 | locus YMR125W, strain sto1, stronger effect = lower value 0.955 | locus YNL298W, strain CLA4, stronger effect = lower value 0.969 | locus YNL307C, strain MCK1, stronger effect = lower value 0.959 | locus YOL012C, strain htz1 0.272 | locus YOR136W, strain idh2, stronger effect = lower value 0.925 | locus YOR316C, strain cot1, stronger effect = lower value 1 | locus YPR119W, strain clb2, stronger effect = lower value 1.01

— PubChem BioAssay AID1159580 (chemical genetic matrix, 2015)
